In the library only some 2% were active in any assay of this set; here they are far more common.
PfHsp40 yeast: rescue of yeast from PfHsp40 toxicity, primary screen, S. cerevisiae, ATP luminescence; S. cerevisiae expressing PfHsp40, growth rescue; growth rescue, % at 12.5 µM; actives 0.68% (n = 340,000); AID 504582, 2011; in the data active = growth rescue above about 28%, passing the limit was not always enough; inconclusive = no clear call, values can overlap the other calls;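 also: yeast W303a lacking pdr1 and pdr3 grown in galactose medium; growth measured after three days at 30 °C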
PrPC TRFRET: inhibitors of human cell surface prion protein PrPC, primary screen, cell-based, TR-FRET; actives 0.43% (n = 370,000); TR-FRET read-out; inhibition, % at 13.8 µM; AID 720596, 2013; in the data active = inhibition above about 24%; also: 0% = median of the test wells and 100% = reference compound wells
BJeLR lethal: MLPCN primary cell-based screen for lethality selective to Ras in HRASV12 cells | BJeLR (HRASV12) viability, CellTiter-Glo ATP luminescence, 48 h | inhibition, % (test concentration not listed) | actives 0.17% (n = 300,000) | AID 1554, 2009; in the data active = inhibition above about 50%; inconclusive = no clear call, values can overlap the other calls
PrP 5UTR inh: inhibition of PrP 5' UTR reporter expression | cell-based PrP 5' UTR mRNA reporter, plate reader | inhibition, % (no concentration beside the values) | actives 0.35% (n = 340,000) | AID 488862, 2010; in the data active = inhibition above about 52%; also: 0 = median of the neutral control wells
Yp Topo-I inh: Yersinia pestis topoisomerase I inhibitors, primary screen, biochemical, cleavage product accumulation, plate reader, single point; Y. pestis Topo-I cleavage product accumulation; AID 504884, 2011; DNA topoisomerase I (Yersinia pestis CO92); activity, % at 10 µM; actives 0.064% (n = 360,000); in the data active = activity above about 50%, passing the limit was not always enough; inconclusive = no clear call, values can overlap the other calls
CCHF vOTU inh: CCHFV vOTU protease inhibitors, primary screen, biochemical, Pep-AMC substrate, fluorescence; Crimean-Congo hemorrhagic fever virus L polyprotein viral ovarian tumor (vOTU) protease …; inhibition, % at 11.5 µM; actives 0.55% (n = 370,000); in the data active = inhibition above about 30%; also: 0% = vehicle wells with enzyme and 100% = no enzyme wells
Active calls of the source: *; ? = inconclusive; . = no result given.

SMILES | PfHsp40 yeast | PrPC TRFRET | BJeLR lethal | PrP 5UTR inh | Yp Topo-I inh | CCHF vOTU inh
Cc1ccc(C(=O)c2cc([N+](=O)[O-])ccc2N2CCCCC2)c(C)c1 | 0.0 | 13.1 | 55.4* | 49.6 | 17.5 | -3.4
CC1=CC(=O)C(C(C)C)=C/C1=N/OS(=O)(=O)c1ccccc1 | 346.1* | -4.2 | 115.8* | -8.2 | 2.4 | -4.7
CC(NC(=O)c1ccc(Br)cc1)c1ccc2c(c1)CCCC2 (stereo not drawn) | 137.5* | -2.4 | -18.9 | -26.8 | 4.7 | -12.3
O=[N+]([O-])c1ccc(N=Nc2ncc[nH]2)cc1 | 84.5* | 3.7 | 74.2* | 2.7 | -3.2 | 14.1
O=S(OCCN1CCOCC1)C(c1ccccc1)c1ccccc1 (stereo not drawn) | 109.4* | -4.0 | . | -7.7 | 1.7 | -11.1
O=C1NC(Cc2ccc(O)cc2)c2nc3ccc(Br)cc3c(=O)n2-c2cc3ccccc3cc21 (stereo not drawn) | . | 3.3 | . | . | 43.4 | 5.0
COCc1cc(C)nc(SCc2ccc(Br)cc2)c1C#N | 0.6 | -0.1 | -7.7 | -16.7 | 50.3* | 3.9
Cc1ccc2c(c1)C(CS(=O)(=O)NCC(C)C)NC2 (stereo not drawn) | . | -7.0 | . | . | . | 1.3
O=C(NCCc1ccccc1)O[C@H]1CC[C@@]23CCCN2C(=O)CCC[C@H]3C1 | . | 4.1 | . | . | . | .
O=C(Nc1ccc(Cl)c(Cl)c1)C1CC(=O)N(c2ccc(Br)cc2)C1 (stereo not drawn) | 31.2* | 1.3 | 4.8 | -3.4 | -5.0 | -16.9
O=c1c2ccccc2nc(-c2ccc([N+](=O)[O-])cc2)n1O | 30.4* | -6.1 | 17.8 | -12.1 | -12.7 | -10.4
CCCc1ccc(Oc2cn[nH]c2-c2ccc(O)cc2O)cc1 | 181.5* | 2.1 | . | -7.0 | -5.9 | 3.9
O/N=C/c1cc(Br)ccc1OCc1cccc(F)c1 | 279.2* | 9.3 | 13.0 | -3.9 | 3.9 | 21.4
O=C(NCc1ccc(C(=O)N2CCCC2)cc1)c1cccc(Br)c1 | . | 3.6 | . | . | . | -2.3
O=C(CCN1CCOCC1)N/N=C/c1cc(Br)cc(Br)c1O | 39.9* | 5.6 | 6.6 | -10.4 | -3.5 | -12.1
NC(CO)c1csc(Nc2ccc(C(=O)c3ccccc3)cc2)n1 (stereo not drawn) | . | -6.8 | . | . | -11.0 | 3.6
O/N=C/c1ccccc1Oc1ccccc1 | -0.3 | 2.0 | -1.4 | -10.1 | -1.3 | 7.9
Cc1cnc(C(=O)OCC(=O)Nc2c(Cl)cc(Cl)cc2Cl)cn1 | 63.3* | 2.5 | . | -27.6 | -0.1 | 0.4
O=C(CSc1nnc(-c2ccc(Cl)cc2)n1C1CCCCC1)NN=Cc1c(O)ccc2ccccc12 | . | 0.6 | . | . | . | 9.5
O=S1(=O)CCC(NS(=O)(=O)/C=C/c2ccccc2)C1 (stereo not drawn) | -0.8 | 3.3 | -4.3 | -6.2 | -8.2 | -7.3
Cc1cccc(C2=CC(=O)CC(C)(C)C2=O)c1 | . | 2.4 | . | . | . | 3.9
CCOC(=O)c1c(/N=C/N(C)C)sc(/C=N/Nc2ccccc2)c1-c1ccccc1Cl | 0.0 | -0.2 | -4.7 | -10.5 | -19.7 | 9.0
CC(C)C[C@@H](CN1CCC[C@@H]1CN1C(=S)NC[C@@H]1Cc1ccc(O)cc1)N1C[C@H](Cc2ccc(O)cc2)N(CC2CCCCC2)C1=S | . | -4.1 | . | . | . | 16.9
O=C(N/N=C/c1ccc(O)cc1)c1cc(-c2ccc3c(c2)OCO3)n[nH]1 | -0.9 | 24.9* | -0.9 | -4.1 | -8.4 | 4.2
CC1CCN(c2oc(Cc3cccc4ccccc34)nc2C#N)CC1 | ? | -0.5 | 9.2 | -7.5 | 54.8* | 10.3
CCCCN(C)c1c2c(nc3ncnn13)CCCC2 | . | 3.9 | . | . | . | -0.1
COC(=O)c1sccc1NC(=O)C1C2C=CC(C2)C1C(=O)O (stereo not drawn) | 0.2 | 4.2 | 0.5 | -13.6 | -6.0 | 4.4
